Holding throughout (test): DAPPL (digital affinity profiling via proximity ligation, sequencing); 10 mM Tris-HCl pH 7.5, 50 mM NaCl, 1 mM DTT, 4% glycerol, room temperature, 30 min; GST-TFs on glutathione beads, 16-mer random dsDNA library, 0.1% formaldehyde crosslink after washing; high values mean tight binding
One assay has as its target T1, FEV (Homo sapiens, UniProt Q99581 1-238).
T1 sequence: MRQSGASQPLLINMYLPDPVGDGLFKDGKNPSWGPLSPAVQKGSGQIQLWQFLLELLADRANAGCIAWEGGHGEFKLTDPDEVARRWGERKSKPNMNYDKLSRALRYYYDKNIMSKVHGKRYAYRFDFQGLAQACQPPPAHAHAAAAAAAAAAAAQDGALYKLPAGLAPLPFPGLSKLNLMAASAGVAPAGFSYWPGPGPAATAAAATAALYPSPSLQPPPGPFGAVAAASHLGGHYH
As to conditions: protein: recombinant; tags: N-terminal GST; dsDNA, one strand shown. In a few lines: (§1)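 Human transcription factors carrying a GST fusion were produced in yeast, bound to glutathione beads, tagged with DNA barcodes and pooled together with a tag-only sample. Each pool was held with 200 nmole of a random double-stranded 16-mer DNA library in Tris/NaCl/DTT/glycerol buffer for 30 min at room temperature, then washed, crosslinked in 0.1% formaldehyde, proximity-ligated with BsaI/T4 ligase (1 h, 37 °C), PCR-amplified and sequenced on an Illumina NextSeq500. Binding signal is the read frequency of each hexamer for a given factor divided by its frequency in the tag-only sample.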

A further assay concerns the target ETV5 (Homo sapiens, UniProt P41161 1-510). Conditions: protein: recombinant; tags: N-terminal GST; dsDNA, one strand shown. Summed up: as §1
A further assay deals with HSF1 (Homo sapiens, UniProt Q00613 1-529). As to conditions: protein: recombinant; tags: N-terminal GST; chain copies: 3; dsDNA, one strand shown. Summed up: as §1
Chain of HSF1 (Q00613 whole entry): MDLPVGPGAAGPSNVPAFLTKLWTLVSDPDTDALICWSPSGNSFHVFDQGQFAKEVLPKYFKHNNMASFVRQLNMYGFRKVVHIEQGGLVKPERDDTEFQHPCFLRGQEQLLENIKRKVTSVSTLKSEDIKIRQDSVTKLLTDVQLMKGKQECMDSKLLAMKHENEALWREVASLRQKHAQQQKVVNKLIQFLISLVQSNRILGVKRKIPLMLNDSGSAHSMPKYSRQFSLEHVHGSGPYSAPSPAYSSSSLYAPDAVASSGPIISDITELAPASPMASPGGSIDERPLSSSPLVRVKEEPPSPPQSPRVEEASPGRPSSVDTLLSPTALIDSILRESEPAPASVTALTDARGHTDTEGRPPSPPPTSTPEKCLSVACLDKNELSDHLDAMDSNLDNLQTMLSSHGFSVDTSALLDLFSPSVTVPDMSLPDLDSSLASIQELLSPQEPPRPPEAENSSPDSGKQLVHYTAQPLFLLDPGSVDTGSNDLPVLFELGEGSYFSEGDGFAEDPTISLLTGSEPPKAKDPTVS
The next assay deals with T2, SPIC (Homo sapiens, UniProt Q8N5J4 1-248).
T2 sequence: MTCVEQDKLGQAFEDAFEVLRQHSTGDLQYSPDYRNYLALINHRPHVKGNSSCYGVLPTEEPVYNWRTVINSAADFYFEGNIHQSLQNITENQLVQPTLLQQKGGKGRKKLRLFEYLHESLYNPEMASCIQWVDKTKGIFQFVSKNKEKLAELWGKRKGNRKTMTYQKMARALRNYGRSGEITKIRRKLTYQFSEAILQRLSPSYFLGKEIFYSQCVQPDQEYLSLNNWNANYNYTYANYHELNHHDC
As to conditions: protein: recombinant; tags: N-terminal GST; dsDNA, one strand shown. Summed up:
as §1

The next assay deals with ELF4 (Homo sapiens, UniProt Q99607 1-663). As to conditions: protein: recombinant; tags: N-terminal GST; dsDNA, one strand shown. In a few lines:
as §1

Another assay deals with T3, ELK4 (Homo sapiens, UniProt P28324-2 1-405).
T3 sequence: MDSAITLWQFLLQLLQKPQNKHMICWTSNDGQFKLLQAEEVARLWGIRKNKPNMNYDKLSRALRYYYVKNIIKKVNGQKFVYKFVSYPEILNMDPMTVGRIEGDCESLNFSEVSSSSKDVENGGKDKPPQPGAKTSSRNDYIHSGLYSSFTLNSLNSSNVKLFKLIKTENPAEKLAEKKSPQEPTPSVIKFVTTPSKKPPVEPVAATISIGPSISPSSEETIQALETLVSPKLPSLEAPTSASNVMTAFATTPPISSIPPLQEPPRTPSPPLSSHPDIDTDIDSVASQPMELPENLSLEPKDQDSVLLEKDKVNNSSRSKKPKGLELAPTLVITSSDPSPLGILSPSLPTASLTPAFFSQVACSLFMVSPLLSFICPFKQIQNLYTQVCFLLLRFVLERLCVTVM
Conditions: protein: recombinant; tags: N-terminal GST; dsDNA, one strand shown. In a few lines:
as §1

For another assay, the target named is T4, ETV2 (Homo sapiens, UniProt O00321 1-342).
T4 sequence: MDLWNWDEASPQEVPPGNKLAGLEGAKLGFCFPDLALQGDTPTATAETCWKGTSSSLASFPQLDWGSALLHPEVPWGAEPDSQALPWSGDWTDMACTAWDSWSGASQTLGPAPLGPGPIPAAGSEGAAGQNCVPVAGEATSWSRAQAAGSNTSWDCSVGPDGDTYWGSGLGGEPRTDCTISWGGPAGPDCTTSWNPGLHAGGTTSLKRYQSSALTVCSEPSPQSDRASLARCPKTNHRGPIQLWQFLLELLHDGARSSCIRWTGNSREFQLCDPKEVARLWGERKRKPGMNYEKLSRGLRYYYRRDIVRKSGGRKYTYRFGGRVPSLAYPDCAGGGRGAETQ
Conditions: protein: recombinant; tags: N-terminal GST; dsDNA, one strand shown. In a few lines: as §1

In another assay the target is T5, ELF3 (Homo sapiens, UniProt P78545 1-371).
T5 sequence: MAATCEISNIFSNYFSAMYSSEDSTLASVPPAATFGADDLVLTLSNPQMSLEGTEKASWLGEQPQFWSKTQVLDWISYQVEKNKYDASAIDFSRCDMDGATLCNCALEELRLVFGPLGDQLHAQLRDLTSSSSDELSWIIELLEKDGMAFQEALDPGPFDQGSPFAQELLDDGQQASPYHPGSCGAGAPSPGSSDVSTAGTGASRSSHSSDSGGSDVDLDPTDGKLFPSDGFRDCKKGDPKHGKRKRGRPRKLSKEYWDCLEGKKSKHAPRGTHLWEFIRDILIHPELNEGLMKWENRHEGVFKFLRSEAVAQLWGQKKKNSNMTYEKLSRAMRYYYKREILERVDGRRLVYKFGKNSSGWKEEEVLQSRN
As to conditions: protein: recombinant; tags: N-terminal GST; dsDNA, one strand shown. In a few lines: as §1

Another assay deals with CRX (Homo sapiens, UniProt O43186 1-299). As to conditions: protein: recombinant; tags: N-terminal GST; dsDNA, one strand shown. In a few lines: as §1
Chain of CRX (O43186 whole entry): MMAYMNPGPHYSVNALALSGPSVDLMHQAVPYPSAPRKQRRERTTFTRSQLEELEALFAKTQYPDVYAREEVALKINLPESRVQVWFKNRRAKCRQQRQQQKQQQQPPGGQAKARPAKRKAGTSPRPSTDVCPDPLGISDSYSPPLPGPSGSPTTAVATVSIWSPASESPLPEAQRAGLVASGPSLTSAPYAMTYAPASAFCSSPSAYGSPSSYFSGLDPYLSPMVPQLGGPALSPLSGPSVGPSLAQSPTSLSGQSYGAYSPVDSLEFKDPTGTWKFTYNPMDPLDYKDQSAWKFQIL
The next assay addresses ETV1 (Homo sapiens, UniProt P50549 1-477). Conditions: protein: recombinant; tags: N-terminal GST; dsDNA, one strand shown. In a few lines:
as §1

The target in a further assay is T6, ERF (Homo sapiens, UniProt P50548 1-548).
T6 sequence: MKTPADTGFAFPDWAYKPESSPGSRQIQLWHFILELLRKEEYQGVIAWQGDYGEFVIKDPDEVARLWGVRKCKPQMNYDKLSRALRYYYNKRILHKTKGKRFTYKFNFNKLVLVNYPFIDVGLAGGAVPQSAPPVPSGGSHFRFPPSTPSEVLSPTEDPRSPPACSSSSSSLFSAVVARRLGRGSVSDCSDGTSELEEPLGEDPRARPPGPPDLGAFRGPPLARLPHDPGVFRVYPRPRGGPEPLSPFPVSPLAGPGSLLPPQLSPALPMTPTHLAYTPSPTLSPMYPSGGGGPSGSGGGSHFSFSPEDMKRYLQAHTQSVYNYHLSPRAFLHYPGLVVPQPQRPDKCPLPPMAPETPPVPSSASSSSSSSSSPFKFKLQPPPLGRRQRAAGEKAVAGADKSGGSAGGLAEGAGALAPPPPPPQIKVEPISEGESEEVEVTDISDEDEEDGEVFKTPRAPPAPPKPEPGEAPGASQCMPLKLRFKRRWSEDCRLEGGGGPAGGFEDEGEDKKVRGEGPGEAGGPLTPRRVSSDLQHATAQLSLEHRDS
Conditions: protein: recombinant; tags: N-terminal GST; dsDNA, one strand shown. Summed up:
as §1

The next assay has as its target T7, ETV3L (Homo sapiens, UniProt Q6ZN32 1-361).
T7 sequence: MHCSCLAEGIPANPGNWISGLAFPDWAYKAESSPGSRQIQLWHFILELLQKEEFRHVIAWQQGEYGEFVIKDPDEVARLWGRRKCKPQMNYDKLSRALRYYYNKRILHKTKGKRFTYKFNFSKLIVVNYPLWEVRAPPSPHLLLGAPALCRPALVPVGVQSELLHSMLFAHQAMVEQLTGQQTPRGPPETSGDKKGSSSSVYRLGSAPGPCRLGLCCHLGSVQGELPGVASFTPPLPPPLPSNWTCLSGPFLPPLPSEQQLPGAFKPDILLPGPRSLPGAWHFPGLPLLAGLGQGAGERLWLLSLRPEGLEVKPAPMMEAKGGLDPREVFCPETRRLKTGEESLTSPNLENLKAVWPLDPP
As to conditions: protein: recombinant; tags: N-terminal GST; dsDNA, one strand shown. Summed up:
as §1

A further assay addresses T8, ETS2 (Homo sapiens, UniProt P15036 1-469).
T8 sequence: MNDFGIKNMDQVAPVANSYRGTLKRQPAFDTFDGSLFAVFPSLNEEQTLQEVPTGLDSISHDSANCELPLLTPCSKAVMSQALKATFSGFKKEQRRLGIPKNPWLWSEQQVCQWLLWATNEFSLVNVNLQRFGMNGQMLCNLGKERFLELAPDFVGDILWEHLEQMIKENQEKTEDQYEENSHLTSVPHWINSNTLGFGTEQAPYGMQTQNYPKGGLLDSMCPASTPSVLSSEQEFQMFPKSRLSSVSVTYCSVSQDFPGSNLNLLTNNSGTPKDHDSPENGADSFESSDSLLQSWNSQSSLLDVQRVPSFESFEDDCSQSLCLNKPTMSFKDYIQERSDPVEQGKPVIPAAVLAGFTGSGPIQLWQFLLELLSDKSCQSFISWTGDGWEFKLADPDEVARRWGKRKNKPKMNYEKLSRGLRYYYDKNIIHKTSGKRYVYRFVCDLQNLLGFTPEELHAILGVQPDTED
As to conditions: protein: recombinant; tags: N-terminal GST; dsDNA, one strand shown. In a few lines: as §1

For another assay, the target named is T9, SPDEF (Homo sapiens, UniProt O95238 1-335).
T9 sequence: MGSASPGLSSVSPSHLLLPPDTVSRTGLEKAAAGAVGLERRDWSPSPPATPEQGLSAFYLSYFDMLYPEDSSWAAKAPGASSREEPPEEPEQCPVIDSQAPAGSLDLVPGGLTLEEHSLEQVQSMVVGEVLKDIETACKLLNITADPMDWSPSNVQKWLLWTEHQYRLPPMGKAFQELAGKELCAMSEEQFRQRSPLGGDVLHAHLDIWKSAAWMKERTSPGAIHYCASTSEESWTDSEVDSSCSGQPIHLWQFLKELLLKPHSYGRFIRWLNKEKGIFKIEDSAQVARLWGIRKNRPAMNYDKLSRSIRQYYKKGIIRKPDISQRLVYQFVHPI
Conditions: protein: recombinant; tags: N-terminal GST; dsDNA, one strand shown. In a few lines:
as §1

A further assay deals with T10, ETV7 (Homo sapiens, UniProt Q9Y603 1-341).
T10 sequence: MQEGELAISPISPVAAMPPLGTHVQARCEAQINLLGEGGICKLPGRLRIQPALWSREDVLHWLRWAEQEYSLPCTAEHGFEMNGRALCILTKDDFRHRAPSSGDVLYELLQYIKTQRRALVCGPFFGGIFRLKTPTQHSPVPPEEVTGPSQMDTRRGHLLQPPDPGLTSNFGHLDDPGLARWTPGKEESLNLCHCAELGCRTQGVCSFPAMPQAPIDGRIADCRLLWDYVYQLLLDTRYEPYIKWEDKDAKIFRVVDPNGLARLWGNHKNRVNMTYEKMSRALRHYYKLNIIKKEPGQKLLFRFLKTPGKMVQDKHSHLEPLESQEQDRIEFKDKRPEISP
As to conditions: protein: recombinant; tags: N-terminal GST; dsDNA, one strand shown. In a few lines: as §1

The target in another assay is T11, ELF5 (Homo sapiens, UniProt Q9UKW6-2 1-255).
T11 sequence: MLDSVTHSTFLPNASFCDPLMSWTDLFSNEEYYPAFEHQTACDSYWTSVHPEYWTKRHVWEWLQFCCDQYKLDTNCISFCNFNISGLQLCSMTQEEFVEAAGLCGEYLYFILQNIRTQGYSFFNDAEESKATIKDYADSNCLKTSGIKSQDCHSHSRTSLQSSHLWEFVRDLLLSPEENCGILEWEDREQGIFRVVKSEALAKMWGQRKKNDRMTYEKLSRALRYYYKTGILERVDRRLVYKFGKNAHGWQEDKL
Conditions: protein: recombinant; tags: N-terminal GST; dsDNA, one strand shown. Summed up: as §1

A further assay addresses T12, ETV3 (Homo sapiens, UniProt P41162-2 1-143).
T12 sequence: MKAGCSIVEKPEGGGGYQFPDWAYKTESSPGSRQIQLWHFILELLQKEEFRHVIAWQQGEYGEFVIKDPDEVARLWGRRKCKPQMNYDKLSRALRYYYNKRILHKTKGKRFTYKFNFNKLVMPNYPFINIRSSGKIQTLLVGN
Conditions: protein: recombinant; tags: N-terminal GST; dsDNA, one strand shown. In a few lines: as §1

Another assay deals with ETV6 (Homo sapiens, UniProt P41212 1-452). Conditions: protein: recombinant; tags: N-terminal GST; dsDNA, one strand shown. Summed up:
as §1

Chain of ELF4 (Q99607 whole entry): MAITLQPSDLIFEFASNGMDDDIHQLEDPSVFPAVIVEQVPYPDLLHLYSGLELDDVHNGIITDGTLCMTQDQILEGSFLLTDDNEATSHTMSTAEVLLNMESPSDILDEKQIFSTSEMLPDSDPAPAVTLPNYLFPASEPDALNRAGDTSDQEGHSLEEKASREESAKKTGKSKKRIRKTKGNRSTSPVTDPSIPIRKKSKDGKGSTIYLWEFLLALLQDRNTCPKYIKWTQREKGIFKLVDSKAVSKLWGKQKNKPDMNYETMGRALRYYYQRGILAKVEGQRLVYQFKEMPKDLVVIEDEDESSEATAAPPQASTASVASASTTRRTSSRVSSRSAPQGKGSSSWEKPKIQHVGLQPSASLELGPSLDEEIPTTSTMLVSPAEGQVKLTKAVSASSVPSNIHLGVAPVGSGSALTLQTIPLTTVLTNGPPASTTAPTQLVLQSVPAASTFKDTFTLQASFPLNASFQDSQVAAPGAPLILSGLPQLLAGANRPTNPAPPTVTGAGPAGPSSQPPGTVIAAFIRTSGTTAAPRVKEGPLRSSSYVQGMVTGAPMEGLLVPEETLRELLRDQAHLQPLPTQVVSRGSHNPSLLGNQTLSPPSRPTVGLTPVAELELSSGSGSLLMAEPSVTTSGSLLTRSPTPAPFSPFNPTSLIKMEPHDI
Chain of ETV6 (P41212 whole entry): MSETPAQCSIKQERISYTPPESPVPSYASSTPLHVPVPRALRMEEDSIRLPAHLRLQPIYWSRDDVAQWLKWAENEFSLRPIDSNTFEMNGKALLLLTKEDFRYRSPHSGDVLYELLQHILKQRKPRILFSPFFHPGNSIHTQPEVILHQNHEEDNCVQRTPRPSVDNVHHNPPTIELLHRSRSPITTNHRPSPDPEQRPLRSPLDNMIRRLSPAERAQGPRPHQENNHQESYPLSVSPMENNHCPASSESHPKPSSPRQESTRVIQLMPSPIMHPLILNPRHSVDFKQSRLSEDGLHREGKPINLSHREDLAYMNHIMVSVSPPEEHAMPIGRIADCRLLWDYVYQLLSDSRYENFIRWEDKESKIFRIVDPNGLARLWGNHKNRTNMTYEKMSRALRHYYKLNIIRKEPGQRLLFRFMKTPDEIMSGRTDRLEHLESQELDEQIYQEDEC
Chain of ETV1 (P50549 whole entry): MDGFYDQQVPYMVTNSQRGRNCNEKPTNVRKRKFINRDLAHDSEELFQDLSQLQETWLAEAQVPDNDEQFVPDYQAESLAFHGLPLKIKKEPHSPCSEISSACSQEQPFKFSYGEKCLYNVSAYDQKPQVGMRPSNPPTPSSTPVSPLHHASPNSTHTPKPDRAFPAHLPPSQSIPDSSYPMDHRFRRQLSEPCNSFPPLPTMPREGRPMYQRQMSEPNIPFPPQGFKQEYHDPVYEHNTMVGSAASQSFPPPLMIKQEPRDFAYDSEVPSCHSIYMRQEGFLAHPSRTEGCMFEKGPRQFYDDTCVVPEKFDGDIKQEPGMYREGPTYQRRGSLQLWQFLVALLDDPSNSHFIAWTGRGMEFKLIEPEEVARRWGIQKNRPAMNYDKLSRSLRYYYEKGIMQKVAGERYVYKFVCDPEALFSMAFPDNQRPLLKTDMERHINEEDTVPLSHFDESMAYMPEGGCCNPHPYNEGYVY
Chain of ETV5 (P41161 whole entry): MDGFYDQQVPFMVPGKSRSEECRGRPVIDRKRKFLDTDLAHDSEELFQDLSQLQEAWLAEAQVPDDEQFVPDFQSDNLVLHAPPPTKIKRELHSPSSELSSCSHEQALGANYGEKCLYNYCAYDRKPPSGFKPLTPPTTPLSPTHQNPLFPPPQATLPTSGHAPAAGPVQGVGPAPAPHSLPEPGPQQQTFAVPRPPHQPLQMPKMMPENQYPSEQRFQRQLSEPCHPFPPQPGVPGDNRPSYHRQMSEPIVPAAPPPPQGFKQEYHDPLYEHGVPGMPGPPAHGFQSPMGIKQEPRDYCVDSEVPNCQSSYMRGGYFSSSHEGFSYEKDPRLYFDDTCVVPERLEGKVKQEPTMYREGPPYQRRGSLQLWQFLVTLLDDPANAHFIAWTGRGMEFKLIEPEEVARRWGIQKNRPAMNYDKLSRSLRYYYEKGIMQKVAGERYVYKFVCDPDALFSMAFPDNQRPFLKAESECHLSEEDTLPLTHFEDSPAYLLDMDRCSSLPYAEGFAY

For the sequence TTAGCA, the binding signal with FEV was 1.23 fold enrichment (6-mer frequency, TF over GST control); with ETV5 it was 1.15 fold enrichment (6-mer frequency, TF over GST control); with HSF1, 1.7 fold enrichment (6-mer frequency, TF over GST control); in the assay with SPIC, 1.22 fold enrichment (6-mer frequency, TF over GST control); in the assay with ELF4, 1.33 fold enrichment (6-mer frequency, TF over GST control); in the assay with ELK4, 1.33 fold enrichment (6-mer frequency, TF over GST control). In addition, the binding signal with ETV2 is 1.27 fold enrichment (6-mer frequency, TF over GST control); with ELF3 it was 1.3 fold enrichment (6-mer frequency, TF over GST control); in the assay with CRX, 2.38 fold enrichment (6-mer frequency, TF over GST control); in the assay with ETV1, 1.32 fold enrichment (6-mer frequency, TF over GST control); in the assay with ERF it was 1.29 fold enrichment (6-mer frequency, TF over GST control); with ETV3L, 1.26 fold enrichment (6-mer frequency, TF over GST control). The binding signal with ETS2 was 1.16 fold enrichment (6-mer frequency, TF over GST control); in the assay with SPDEF it was 1.23 fold enrichment (6-mer frequency, TF over GST control); with ETV7 it was 1.19 fold enrichment (6-mer frequency, TF over GST control); with ELF5, 1.15 fold enrichment (6-mer frequency, TF over GST control); with ETV3 it was 1.19 fold enrichment (6-mer frequency, TF over GST control); in the assay with ETV6, 1.25 fold enrichment (6-mer frequency, TF over GST control).

The values are drawn from publication PMC7862700, “An all-to-all approach to the identification of sequence-specific readers for epigenetic DNA modifications on cytosine”.
